This passage reports AC50 and outcome results from PubChem BioAssay (EPA / NIEHS).

Records with an inconclusive call do not appear. Activity calls are given as the source filed them. Rule for the calls, unless noted: active = hit-call score of the fitted dose curve at least 0.9, where 1 is the maximum; inconclusive = response in the unintended direction; inactive = score below 0.9.

Assay [1] can be described thus: TOX21_p53_BLA_p2_viability: Viability Assessment in the Tox21 HCT-116 p53 Agonism Beta-lactamase Assay, Phase 2 (AID 2283591).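 Note: actives lower the ATP signal meaning cytotoxicity.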 The method in brief: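 HCT116 p53-bla cells, 4000/well, dosed after 5 h plating (217-fold dilution of DMSO stocks) and incubated 16 h at 37C. Viability taken as cellular ATP by CellTiter-Glo luminescence after 30 min RT; signal loss marks cytotoxicity.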

The target of assay [2] is Cellular tumor antigen p53 (Homo sapiens) (UniProt P04637). As to the kind of experiment: TOX21_p53_BLA_p2_ratio: Tox21 HCT-116 p53 Agonism Beta-lactamase Assay, Ratio, Phase 2 (AID 2283592). The method in brief: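 HCT-116 cells with p53-responsive beta-lactamase reporter, 4000 cells/well, preincubated 5 h, then compound in DMSO (217-fold dilution) for 16 h at 37C. CCF4-AM substrate 2 h at room temperature; 460/530 nm emission ratio fitted upward versus DMSO.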
Cellular tumor antigen p53 (Homo sapiens), sequence (P04637 whole entry, looked up): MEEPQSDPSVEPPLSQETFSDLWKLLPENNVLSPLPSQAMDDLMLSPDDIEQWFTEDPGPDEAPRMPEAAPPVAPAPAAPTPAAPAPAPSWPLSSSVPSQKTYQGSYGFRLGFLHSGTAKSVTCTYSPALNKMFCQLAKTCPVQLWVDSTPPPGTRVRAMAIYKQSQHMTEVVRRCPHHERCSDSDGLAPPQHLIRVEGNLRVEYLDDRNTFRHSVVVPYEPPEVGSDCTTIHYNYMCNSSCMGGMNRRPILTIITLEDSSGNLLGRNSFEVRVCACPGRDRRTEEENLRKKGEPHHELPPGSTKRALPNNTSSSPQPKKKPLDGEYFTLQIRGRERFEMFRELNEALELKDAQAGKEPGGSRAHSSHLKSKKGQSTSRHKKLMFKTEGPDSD

Assay [3] can be described thus: TOX21_p53_BLA_p3_viability: Viability Assessment in the Tox21 HCT-116 p53 Agonism Beta-lactamase Assay, Phase 3 (AID 2283593).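 Note: cells exposed to compound for 16 h before reading.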 The method in brief: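 HCT116 cells, 4000/well, dosed 5 h after plating by pin transfer (217-fold dilution from DMSO stock) and incubated 16 h at 37C, 5% CO2. Viability read as ATP luminescence with CellTiter-Glo after 30 min at room temperature.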

For assay [4], the target named is Cellular tumor antigen p53 (Homo sapiens) (UniProt P04637). The assay can be described thus: TOX21_p53_BLA_p3_ratio: Tox21 HCT-116 p53 Agonism Beta-lactamase Assay, Ratio, Phase 3 (AID 2283596). The method in brief: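 HCT116 p53-bla cells (4000/well) given compound in DMSO (217-fold dilution) after 5 h, incubated 16 h at 37C. CCF4-AM substrate 2 h at room temperature; 460/530 nm emission ratio, gain fitted against DMSO.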

Assay [5] can be described thus: TOX21_p53_BLA_p4_viability: Viability Assessment in the Tox21 HCT-116 p53 Agonism Beta-lactamase Assay, Phase 4 (AID 2283597).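 Note: hits lower the luminescence signal meaning cytotoxicity.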 Summed up:
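HCT-116 p53-bla cells, 4000/well, dosed after 5 h attachment and incubated 16 h at 37 °C, 5% CO2. Viability from CellTiter-Glo ATP luminescence after 30 min at room temperature, taken after the beta-lactamase read; loss of signal indicates cytotoxicity.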

For assay [6], the target named is Cellular tumor antigen p53 (Homo sapiens) (UniProt P04637). The assay can be described thus: TOX21_p53_BLA_p5_ratio: Tox21 HCT-116 p53 Agonism Beta-lactamase Assay, Ratio, Phase 5 (AID 2283599). The method in brief:
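HCT-116 p53-bla cells (4000/well) plated 5 h, dosed with compound (217-fold DMSO dilution) for 16 h at 37 C; CCF4-AM substrate 2 h at room temperature. Activity is the 460/530 nm emission ratio (405 nm excitation), fitted in gain-of-signal direction versus DMSO.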

Assay [7] can be described thus: TOX21_p53_BLA_p5_viability: Viability Assessment in the Tox21 HCT-116 p53 Agonism Beta-lactamase Assay, Phase 5 (AID 2283600). Summed up:
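HCT-116 p53 beta-lactamase reporter cells, 4000/well, were exposed to compound (pin transfer, 217-fold dilution) for 16 hours at 37C. Cellular ATP was read by CellTiter-Glo luminescence after 30 min at room temperature.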

Assay [8] addresses Cellular tumor antigen p53 (Homo sapiens) (UniProt P04637). The assay can be described thus: TOX21_p53_BLA_p4_ratio: Tox21 HCT-116 p53 Agonism Beta-lactamase Assay, Ratio, Phase 4 (AID 2283601). The method in brief:
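HCT-116 p53 beta-lactamase reporter cells (4000/well) preincubated 5 h, then compound (217-fold dilution of DMSO stock) for 16 h at 37C. CCF4-AM substrate added 2 h at room temperature; 460/530 nm emission ratio fitted upward versus DMSO.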

Assay [9] addresses Thyroid hormone receptor alpha (Rattus norvegicus) + Thyroid hormone receptor beta (Rattus norvegicus) (UniProt P18113+P63059). As to the kind of experiment: TOX21_TR_LUC_GH3_Antagonist_Followup: Tox21 GH3 Thyroid Hormone Receptor Antagonism Luciferase Follow-Up Assay (AID 2283942). The method in brief: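 Antagonist mode: GH3 cells seeded 1,500/well, compounds at 15 concentrations (92 uM to 5nM final) plus T3 at 1.0 nM final, 24 h at 37C. Luciferase read with ONE-Glo after 30 min at room temperature.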

A further assay has as its target THRA (gene 7067) (UniProt P10827). As to the kind of experiment: TOX21_TRA_COA_Antagonist_Followup_ratio: Tox21 Thyroid Hormone Receptor alpha Antagonism through Coactivator Recruitment Follow-Up Assay, Ratio (AID 2283953). The method in brief: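 This follow-up to the GH3 luciferase screen checks specificity in a cell-free format. It measures SRC-2 coactivator peptide binding to TRα LBD by TR-FRET and scores loss of ratio signal relative to DMSO.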

The target in assay [10] is THRB (gene 7068) (UniProt P10828). The assay can be described thus: TOX21_TRB_BLA_Antagonist_Followup_ratio: Tox21 Thyroid Hormone Receptor beta Antagonism Beta-lactamase (BLA) Follow-Up Assay, Ratio (AID 2283958). Summed up:
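In this antagonist-mode follow-up, a stably integrated GAL4-TRβ LBD fusion drives a UAS-beta-lactamase reporter in HEK293T cells. Loss of ratio signal relative to DMSO after 18 h treatment indicates activity; parallel CellTiter-Glo flags cytotoxicity.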

Assay [11] can be described thus: TOX21_TRB_BLA_Antagonist_Followup_viability: Viability Assessment in the Tox21 Thyroid Hormone Receptor beta Antagonism Beta-lactamase (BLA) Follow-Up Assay (AID 2283961). The method in brief:
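HEK293T cells with GAL4-human TRβ LBD and UAS-bla reporter, 3,000 cells/well in 2% charcoal-stripped FBS medium; 11-point concentrations in triplicate, 18 h at 37C. Viability from ATP by CellTiter-Glo luminescence, 30 min RT, same plates.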

Assay [12] concerns the target THRB (gene 7068) (UniProt P10828). The assay can be described thus: TOX21_TRB_COA_Antagonist_Followup_ratio: Tox21 Thyroid Hormone Receptor beta Antagonism through Coactivator Recruitment Follow-Up Assay, Ratio (AID 2283967). The method in brief:
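Cell-free TR-FRET: GST-TRb LBD (5.0 nM) with fluorescein-SRC-2 peptide (200 nM) and Tb anti-GST antibody (2 nM), 0.10% BSA. 520:495 nm emission ratio normalized to DMSO (0%) and T3 (100%).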

A short description of assay [13]: TOX21_TR_RXR_BLA_Antagonist_Followup_viability: Viability Assessment in the Tox21 Thyroid Hormone Receptor beta Retinoid X Receptor alpha (RXRa) Antagonism Beta-lactamase (BLA) Follow-Up Assay (AID 2283979). The method in brief:
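RXRa-bla HEK293T cells (2,500/well, phenol red-free DMEM, 2% charcoal-stripped FBS) were attached 5 h, then exposed to compounds at 11 concentrations in triplicate for 16 h at 37C. Viability measured by CellTiter-Glo ATP luminescence, bidirectional fitting versus DMSO.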

The target of assay [14] is PGR (gene 5241) (UniProt P06401). The assay can be described thus: TOX21_PR_BLA_Followup_Antagonist_ratio: Tox21 HEK293 Progesterone Receptor (PR) Antagonism Beta-lactamase Follow-Up Assay, Ratio (AID 2283934).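 Note: PR-UAS-bla HEK293T cells stimulated with 1 nM R5020 agonist for 16 hr.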 The method in brief:
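Antagonist mode used 1 nM R5020 (final) as agonist on a beta-lactamase reporter line in HEK293T cells. Activity was taken from the substrate cleavage ratio after 16 hr exposure.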

Assay [15] can be described thus: TOX21_PR_BLA_Followup_Agonist_viability: Viability Assessment in the Tox21 HEK293 Progesterone Receptor (PR) Agonism Beta-lactamase Follow-Up Assay (AID 2283935).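 Note: signal loss means lower viability so actives are cytotoxic.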 The method in brief: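 Multiplexed viability counter-screen: ATP-coupled luciferase signal measured after 30 min at room temperature, following 16 hr compound treatment of PR-UAS-bla HEK293T cells grown in charcoal-stripped serum.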

Assay [16] is described as follows: TOX21_PR_BLA_Followup_Antagonist_viability: Viability Assessment in the Tox21 HEK293 Progesterone Receptor (PR) Antagonism Beta-lactamase Follow-Up Assay (AID 2283936).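 Note: hits lower the luminescence signal meaning cytotoxicity.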 Summed up: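 PR-UAS-bla HEK293T cells (3,000/well, 2% charcoal-stripped FBS) given compound plus R5020 agonist, 16 h at 37C. CellTiter-Glo added after bla read, 30 min at room temperature; luminescence loss indicates cytotoxicity.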

The target of assay [17] is PGR (gene 5241) (UniProt P06401). The assay can be described thus: TOX21_PR_LUC_Followup_Agonist: Tox21 HEK293 Progesterone Receptor (PR) Agonism Luciferase Follow-Up Assay (AID 2283937; active = hit-call score of the fitted dose curve at least 0.9, where 1 is the maximum; inactive = score below 0.9). The method in brief: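 Agonist mode: reporter cells carrying PR-A and luciferase are treated 16 h with test compounds at 37C. Luciferase induction is measured by luminescence and fitted upward against DMSO.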
PGR (gene 5241), sequence (P06401 whole entry, looked up): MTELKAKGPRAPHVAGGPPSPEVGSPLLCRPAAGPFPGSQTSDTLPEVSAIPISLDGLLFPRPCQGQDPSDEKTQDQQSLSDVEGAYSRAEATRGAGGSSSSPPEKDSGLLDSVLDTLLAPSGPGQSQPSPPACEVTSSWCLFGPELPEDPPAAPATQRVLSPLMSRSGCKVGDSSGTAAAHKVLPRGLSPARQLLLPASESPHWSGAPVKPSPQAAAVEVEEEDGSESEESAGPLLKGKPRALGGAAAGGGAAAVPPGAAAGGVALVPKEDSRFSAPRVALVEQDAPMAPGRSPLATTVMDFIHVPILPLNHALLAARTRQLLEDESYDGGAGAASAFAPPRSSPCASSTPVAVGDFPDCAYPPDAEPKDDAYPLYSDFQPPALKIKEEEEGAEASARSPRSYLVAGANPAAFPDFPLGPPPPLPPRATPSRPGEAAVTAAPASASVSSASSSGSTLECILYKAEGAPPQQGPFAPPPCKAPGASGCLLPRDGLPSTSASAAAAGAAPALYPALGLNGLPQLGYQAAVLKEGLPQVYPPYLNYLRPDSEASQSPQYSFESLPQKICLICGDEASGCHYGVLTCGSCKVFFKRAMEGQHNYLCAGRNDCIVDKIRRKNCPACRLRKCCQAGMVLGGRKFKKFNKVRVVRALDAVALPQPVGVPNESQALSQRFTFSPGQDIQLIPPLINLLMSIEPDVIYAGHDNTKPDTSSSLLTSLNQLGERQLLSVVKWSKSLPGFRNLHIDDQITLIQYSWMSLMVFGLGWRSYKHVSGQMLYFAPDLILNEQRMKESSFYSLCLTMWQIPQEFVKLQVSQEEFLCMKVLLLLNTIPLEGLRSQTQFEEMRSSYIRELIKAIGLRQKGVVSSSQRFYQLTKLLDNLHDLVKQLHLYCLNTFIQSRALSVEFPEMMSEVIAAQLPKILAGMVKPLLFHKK

For assay [18] the target is unchanged. The assay can be described thus: TOX21_PR_LUC_Followup_Antagonist: Tox21 HEK293 Progesterone Receptor (PR) Antagonism Luciferase Follow-Up Assay (AID 2283938).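 Note: curve fitted upward as signal gain over DMSO baseline despite antagonist label.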 Summed up: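 HEK293-PR-A-luc cells, 3,000/well, preincubated 5 h at 37C before compound addition in DMSO; 16 h compound exposure at 37C. ONE-Glo luciferase luminescence read after 30 min at room temperature, fitted relative to DMSO baseline.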

Assay [19] is described as follows: TOX21_PR_LUC_Followup_Antagonist_viability: Viability Assessment in the Tox21 HEK293 Progesterone Receptor (PR) Antagonism Luciferase Follow-Up Assay (AID 2283940). Summed up: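 Cellular ATP, measured with luciferase-coupled CellTiter-Glo, served as the viability endpoint after HEK293-PR-A-luc cells were exposed to test compounds for 16 h at 37C.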
The nature of assay [20]: TOX21_PR_LUC_Followup_Agonist_viability: Viability Assessment in the Tox21 HEK293 Progesterone Receptor (PR) Agonism Luciferase Follow-Up Assay (AID 2283941).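 Note: loss of signal means cytotoxicity so actives lower viability.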 The method in brief:
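Luminescent ATP quantitation (CellTiter-Glo) serves as the read-out; a drop flags cytotoxic compounds. Cells are HEK293-PR-A-luc grown in 10% charcoal-stripped FBS, plated 3,000/well, and exposed to compound for 16 h.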

THRB (gene 7068), sequence (P10828 whole entry, looked up, the tested form may be a part): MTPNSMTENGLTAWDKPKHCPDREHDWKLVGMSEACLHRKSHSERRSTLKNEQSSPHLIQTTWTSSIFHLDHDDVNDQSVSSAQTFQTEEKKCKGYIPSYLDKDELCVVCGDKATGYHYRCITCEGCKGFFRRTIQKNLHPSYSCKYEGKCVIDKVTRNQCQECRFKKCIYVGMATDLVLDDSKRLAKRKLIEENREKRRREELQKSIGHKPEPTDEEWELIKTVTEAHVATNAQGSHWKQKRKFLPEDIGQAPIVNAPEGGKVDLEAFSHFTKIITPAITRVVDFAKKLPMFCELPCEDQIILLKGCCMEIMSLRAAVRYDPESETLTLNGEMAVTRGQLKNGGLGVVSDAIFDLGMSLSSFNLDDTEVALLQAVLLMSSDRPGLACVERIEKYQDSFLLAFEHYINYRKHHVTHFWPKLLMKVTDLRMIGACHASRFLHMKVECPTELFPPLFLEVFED
THRA (gene 7067), sequence (P10827 whole entry, looked up, the tested form may be a part): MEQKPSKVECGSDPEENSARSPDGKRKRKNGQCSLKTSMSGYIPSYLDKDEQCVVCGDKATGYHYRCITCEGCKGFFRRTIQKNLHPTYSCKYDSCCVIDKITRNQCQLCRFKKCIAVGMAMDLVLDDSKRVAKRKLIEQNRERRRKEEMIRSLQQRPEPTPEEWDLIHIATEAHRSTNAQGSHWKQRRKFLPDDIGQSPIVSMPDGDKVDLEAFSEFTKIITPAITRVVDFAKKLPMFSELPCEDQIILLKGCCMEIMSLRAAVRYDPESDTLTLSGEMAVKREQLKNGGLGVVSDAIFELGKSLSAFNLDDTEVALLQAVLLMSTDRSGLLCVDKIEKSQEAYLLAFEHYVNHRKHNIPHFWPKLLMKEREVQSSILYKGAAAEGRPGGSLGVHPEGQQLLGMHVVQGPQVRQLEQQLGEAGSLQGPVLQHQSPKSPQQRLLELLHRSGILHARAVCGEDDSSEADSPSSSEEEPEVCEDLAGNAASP

For the compound `CO[C@H]1C[C@@H]2CC[C@@H](C)[C@@](O)(O2)C(=O)C(=O)N2CCCC[C@H]2C(=O)O[C@H]([C@H](C)C[C@@H]2CC[C@@H](OCCO)[C@H](OC)C2)CC(=O)[C@H](C)/C=C(\C)[C@@H](O)[C@@H](OC)C(=O)[C@H](C)C[C@H](C)\C=C/C=C/C=C/1C`, the concentration at half-maximal activity (AC50) in assay [1] is 19.2 µM (active); in assay [2], 17.9 µM (active); in assay [3], 27.4 µM (active); in [4], 40.2 µM (active); in [5], 21.9 µM (active); in [6] it was 21.9 µM (active). The AC50 in assay [7] is 20.6 µM (active); in assay [8] it was 23 µM (active); in assay [9], 0.00976 µM (active). Besides, the result (in the assay with THRA (gene 7067); with THRB (gene 7068) [10]; in assay [11]; with THRB (gene 7068) [12]; in assay [13]) was inactive.
`Brc1cc(Oc2cc(Br)c(Br)c(Br)c2Br)c(Br)c(Br)c1Br`: the result in assay [1], in assay [2], in assay [3], in assay [4], in [5] and in [6] was inactive. Besides, the compound was called inactive (in assay [7]; in assay [8]; in assay [9]; with THRA (gene 7067); in [11]; in the assay with THRB (gene 7068) [12]). In addition, in assay [13], the result was inactive.
`Oc1ccc(N=Nc2ccccc2)cc1`: the compound was called inactive (in assay [1]; in assay [7]; in assay [15]; in assay [16]; with PGR (gene 5241) [17]; with PGR (gene 5241) [18]). Besides, the call in assay [19] and in [20] was inactive. Also, the AC50 is 87.4 µM (active) in [2]; 75 µM (active) in assay [3]; 87.5 µM (active) in assay [4]; 75.7 µM (active) in assay [5]; 74.7 µM (active) in assay [6]; 87.8 µM (active) in assay [8]. Moreover, the AC50 with PGR (gene 5241) [14] is 27.5 µM (active).
